The results in this text go back to PubChem BioAssay.

The nature of test [1]: Wnt pathway potentiators raising nuclear beta-catenin – imaging, WNT3A-conditioned medium, mouse C2C12, NPC library, primary screen (AID 1117326; in the data active = nuclear beta-catenin stimulation mostly above about 4.2%, no sharp cut-off; inactive = mostly below about 10%). The settings on record: stronger effect = higher value.
Test [2] in a line: stimulators of insulin release from INS-1E, primary screen, cell-based, 5 mM glucose, NPC library (AID 1117329;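 active = compound raises insulin release from rat beta cells at 5 mM glucose, no numeric limit stated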). The settings on record: rat INS-1E insulin secretion, at 10 µM, stronger effect = higher value.
The nature of test [3]: growth inhibition of GSK3B-pretreated HCT116 cells – cell-based, CellTiter-Glo, 0.2 to 20 µM (AID 1117336;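 active = compounds lowering colon cancer cell viability after pretreatment blocking the GSK3B kinase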). The note with it: HCT116 viability after GSK3B inhibitor, at 20 µM, stronger effect = higher value. For orientation: Cellular ATP, detected with luciferase, serves as a proxy for viable cell number.
Test [4] can be described thus: inhibition of endothelial tube formation, primary screen, imaging, VEGF stimulated, CD31 staining, tube area, NPC library (AID 1117340;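 active = compound that reduces growth-factor-driven endothelial tube area in a mixed cell culture, no cutoff stated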). The note with it: VEGF-stimulated ADSC/ECFC co-culture, at 10 µM, stronger effect = higher value.
Test [5] can be described thus: GLP1 release stimulators, primary, NCI-H716, NPC library (AID 1117341;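 active = compound raises GLP1 secretion from the human gut endocrine cells, with no numeric limit stated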). The settings on record: NCI-H716 cells, at 10 µM, stronger effect = higher value.
Test [6] in a line: HCT116 colon cancer cell growth inhibition, primary screen, CellTiter-Glo luminescence, NPC library (AID 1117342;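 active = compounds that lower survival of HCT116 colon cancer cells in the luminescence readout, no numeric limit stated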). The note with it: at 20 µM (top of the series).
Test [7] can be described thus: reduced SW480 viability measured with CellTiter-Glo, NPC library, primary (AID 1117343;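 active = compounds that lower viability of the colon cancer cells in the luminescence readout, with no numeric limit stated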). The note with it: CellTiter-Glo luminescence; at 20 µM (top of the series) unless noted.
The nature of test [8]: NPC library primary testing for decreased DLD-1 cell viability via CellTiter-Glo (AID 1117346;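 active = compounds that lower survival of DLD-1 colon cancer cells in the luminescence readout, no cutoff given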). The settings on record: DLD-1 viability, CellTiter-Glo luminescence; at 20 µM (top of the series).
Test [9] in a line: EMT-state selective cytotoxicity in co-culture – imaging, PC-3E GFP, TEM4-18 mCherry, primary screen (AID 1345086;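 active = compounds killing one labelled cell type while sparing the other, by normalised counts and ratio limits, not self-fluorescent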;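 for all read-outs here: cells exposed to compound for 72 h before imaging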;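 for red/green cell ratio (normalised): normalised mesenchymal count divided by normalised epithelial count so high means epithelial killing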). The settings on record: PC-3E GFP / TEM4-18 mCherry co-culture, imaging cell counts, at 1 µM; for red/green cell ratio (normalised): actives lie on both sides, counts scaled to control wells, 1 = unselective.
Test [10] can be described thus: viability loss with induced miR-34 in A549 – imaging, A549 dox-inducible miR-34, nuclei and caspase counts, primary screen (AID 1347080). The note with it: A549 miR-34 inducible, Hoechst nuclei count, 48 h.
The nature of test [11]: MELAS cybrid and Rieske KO viability enhancers – cell-based, MELAS cybrids, Rieske KO mouse fibroblasts, CellTiter-Glo, primary screen (AID 1508586;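 active = mean z-score across replicates of 1.96 or higher in either the MELAS or the Rieske mutant cell line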;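 note: z relative to plate mean and SD of compound and empty wells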). The settings on record: low glucose.
Test [12] addresses NAD(+) hydrolase SARM1 (Homo sapiens) (UniProt Q6SZW1). The experiment in a line: blocking NAD cleavage by SARM1 SAM-TIR – cell lysate, NAD-Glo luminescence (AID 1508614;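 active = compound whose remaining NAD level is above about 45 nM, limit read from the data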;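 note: higher remaining NAD means stronger inhibition of SARM1 NADase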). The note with it: SAM-TIR HEK293T lysate NADase, at 1 µM, stronger effect = higher value.
Test [13] in a line: compounds altering viability of human ES cells (AID 493140; call rule not given here;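 note: cells exposed to compounds for four days before counting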). The note with it: human embryonic stem cell survival screen; stronger effect = higher value.
A short description of test [14]: P. berghei load reduction in hepatocytes – cell-based, HepG2, luciferase luminescence, HepG2 viability, primary screen (AID 624349; in the data active = parasite load remaining mostly below about 12%, no sharp cut-off; inactive = mostly above about 10%;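 note: 100% = mean of DMSO negative control wells on the same plate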). The settings on record: P. berghei liver stage in HepG2, luciferase luminescence, concentration not given here; parasite load remaining: stronger effect = lower value; viability: measured here: HepG2 viability without parasites.
The mark [15] stands for this setting: measured here: epithelial PC-3E GFP cell survival.
Setting [16] is: measured here: mesenchymal TEM4-18 mCherry cell survival.
Where [17] appears, read: stronger effect = lower value, cell number ratio, induced over uninduced.
The mark [18] stands for this setting: measured here: relative caspase fold change +Dox/-Dox.
Setting [19] is: measured here: total cells with miR-34 induction, stronger effect = lower value.
The mark [20] stands for this setting: measured here: total cells without miR-34 induction.
[21] abbreviates: MELAS cybrid survival, CellTiter-Glo 48 h, stronger effect = higher value.
The mark [22] stands for this setting: Rieske KO mouse fibroblast survival, CellTiter-Glo 72 h.

“And” between values parts separate entries of the source, which are not always exact repeats. Equal values may be shown once. The source made the active and inactive calls.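 Rule for the calls, unless noted: active = compounds whose cell count with miR-34 switched on is under 0.7 times the count with it off; inactive = the rest.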

NAD(+) hydrolase SARM1 (Homo sapiens), sequence (Q6SZW1 whole entry, looked up): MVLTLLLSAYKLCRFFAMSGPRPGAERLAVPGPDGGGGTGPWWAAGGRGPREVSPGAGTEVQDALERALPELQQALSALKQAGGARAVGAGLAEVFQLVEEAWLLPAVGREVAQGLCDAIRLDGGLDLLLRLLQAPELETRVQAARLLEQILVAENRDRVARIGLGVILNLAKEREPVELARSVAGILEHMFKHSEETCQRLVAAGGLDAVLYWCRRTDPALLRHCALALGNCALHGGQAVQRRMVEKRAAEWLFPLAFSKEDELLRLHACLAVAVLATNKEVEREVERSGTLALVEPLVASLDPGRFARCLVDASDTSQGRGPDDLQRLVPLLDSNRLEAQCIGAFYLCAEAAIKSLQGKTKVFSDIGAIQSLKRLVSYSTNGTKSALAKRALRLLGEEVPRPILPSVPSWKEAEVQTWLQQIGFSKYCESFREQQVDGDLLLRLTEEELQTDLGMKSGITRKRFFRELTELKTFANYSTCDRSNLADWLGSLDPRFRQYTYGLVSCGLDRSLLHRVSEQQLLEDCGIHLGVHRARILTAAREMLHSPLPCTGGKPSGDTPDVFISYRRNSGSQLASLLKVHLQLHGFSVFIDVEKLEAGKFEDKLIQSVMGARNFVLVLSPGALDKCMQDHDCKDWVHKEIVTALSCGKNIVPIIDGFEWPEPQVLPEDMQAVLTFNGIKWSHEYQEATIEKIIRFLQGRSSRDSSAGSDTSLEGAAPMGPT

On to `CCN(CC)CCNC(C(=O)OCCC(C)C)c1ccccc1` (configuration not stated), for which the nuclear beta-catenin stimulation in test [1] (at 10 µM) was -0.8% (inactive); in test [1] (stimulation, at 2 µM) it was -0.5%. For the same compound, the insulin secretion stimulation in test [2] was 32.4% (active). Moreover, the viability decrease in test [3] was 6.1% (inactive). For the same compound, the tube area decrease in test [4] was -3.9% (inactive). For the same compound, the GLP1 secretion stimulation in test [5] is 8.2% (inactive). Besides, the inhibition of viability in test [6] is 0.2% (inactive). The figures for the viability decrease (inhibition) in test [7] and in test [8] were 26.1% (inactive) and 9.9% (inactive), respectively. The red/green cell ratio (normalised) in test [9] was 1.16 (inactive). The results for the normalised cell number in test [9] (setting [15]) and in test [9] (setting [16]) were 0.66 and 0.76, respectively. The values for the fold change in test [10] (setting [17]) and in [10] (setting [18]) were 0.979 (inactive) and 0.754, respectively. The cell count in test [10] (setting [19]) was 8430; in test [10] (setting [20]), 8620. Besides, the results for the z-score in test [11] (setting [21]) and in test [11] (setting [22]) were 0.328 (inactive) and 0.121, respectively. In addition, the remaining NAD in [12] was 10 nM (inactive).
In the case of `CC(C)(C)NCC(O)COc1cccc2c1CCC(=O)N2` (configuration not stated), the survival in test [13] was 7.75 (inactive). Also, the parasite load remaining in test [14] is 126% (inactive) and 79.2% (inactive). Also, in [14], the viability was 105% and 76.8%. The nuclear beta-catenin stimulation was 0.7% (inactive) in test [1] (at 10 µM) and 1.8% in test [1] (stimulation, at 2 µM). In addition, the insulin secretion stimulation in test [2] was 1.4% (inactive). The viability decrease in test [3] was -25.9% (inactive). For the same compound, the tube area decrease in test [4] was -2.9% (inactive). Further, in test [5], the GLP1 secretion stimulation is 1.2% (inactive). The inhibition of viability in test [6] was -1.83% (inactive). Also, the figures for the viability decrease (inhibition) in test [7] and in test [8] were -26.6% (inactive) and -8.8% (inactive), respectively. For the same compound, the red/green cell ratio (normalised) in [9] is 1.13 (inactive). Moreover, the normalised cell number in test [9] (setting [15]) was determined as 1.2; in test [9] (setting [16]) it was 1.36. Moreover, the fold change in [10] (setting [17]) was 0.805 (inactive) and 0.903 (inactive); in [10] (setting [18]) it was 0.997 and 0.693. The cell count in test [10] (setting [19]) was 8680 and 7910; in [10] (setting [20]), 10800 and 8760. Also, the z-score in [11] (setting [21]) is -0.229 (inactive) and 0.6 (inactive); in test [11] (setting [22]), -0.22 and -0.0871. In test [12], the remaining NAD is 10 nM (inactive).
`CCCOc1cc(N)ccc1C(=O)OCCN(CC)CC`: the survival in test [13] is 9.5 (inactive). Also, the parasite load remaining in test [14] was 77.2% (inactive). The viability in [14] worked out at 75.5%. Besides, the nuclear beta-catenin stimulation in test [1] (at 10 µM) was 0% (inactive); in [1] (stimulation, at 2 µM), 0.6%. Moreover, the insulin secretion stimulation in test [2] is 4.5% (inactive). Further, in [3], the viability decrease is -4.1% (inactive). The tube area decrease in test [4] was -15.3% (inactive). For the same compound, the GLP1 secretion stimulation in test [5] is -1.7% (inactive). Further, the inhibition of viability in test [6] was -3.9% (inactive). Also, the figures for the viability decrease (inhibition) in [7] and in test [8] were 4% (inactive) and -9.1% (inactive), respectively. Further, in [9], the red/green cell ratio (normalised) is 1 (inactive). For the same compound, the normalised cell number in test [9] (setting [15]) and in test [9] (setting [16]) was 1.21 throughout. Also, the fold change in [10] (setting [17]) is 0.973 (inactive); in test [10] (setting [18]), 0.697. For the same compound, the cell count in [10] (setting [19]) stood at 9580; in test [10] (setting [20]), 9850. Besides, the results for the z-score in test [11] (setting [21]) and in [11] (setting [22]) were -0.734 (inactive) and -0.617, respectively. In addition, the remaining NAD in test [12] was 10 nM (inactive).
As to `Cc1cc2nc3ccc(=[N+](C)C)cc-3sc2cc1N`, the nuclear beta-catenin stimulation was 21.6% (inactive) in [1] (at 10 µM) and 1% in [1] (stimulation, at 2 µM). Also, the insulin secretion stimulation in test [2] is -0.6% (inactive). Also, the viability decrease in test [3] was 90.5% (active). Also, the tube area decrease in [4] is 108% (active). For the same compound, the GLP1 secretion stimulation in [5] was -3.7% (inactive). Moreover, the inhibition of viability in test [6] is 82.7% (active). Besides, the results for the viability decrease (inhibition) in test [7] and in test [8] were 85% (active) and 38.4% (inactive), respectively. In test [9], the red/green cell ratio (normalised) was 1.59 (inactive). The figures for the normalised cell number in test [9] (setting [15]) and in test [9] (setting [16]) were 0.17 and 0.28, respectively. In addition, the fold change in test [10] (setting [17]) was 1.11 (inactive); in test [10] (setting [18]), 1.04. For the same compound, the cell count in test [10] (setting [19]) is 2760; in [10] (setting [20]), 2500. For the same compound, the remaining NAD in test [12] is 10 nM (inactive).
With `CC(C)(C)CC(C)(C)c1cc(Cc2cc(C(C)(C)CC(C)(C)C)cc(-n3nc4ccccc4n3)c2O)c(O)c(-n2nc3ccccc3n2)c1`, the nuclear beta-catenin stimulation in test [1] (at 10 µM) was 3.9% (inactive); in [1] (stimulation, at 2 µM) it was 2.5%. Moreover, the insulin secretion stimulation in test [2] was 1.7% (inactive). For the same compound, the viability decrease in test [3] is 9.1% (inactive). The tube area decrease in test [4] is -10.3% (inactive). In addition, the GLP1 secretion stimulation in [5] is 3.4% (inactive). The inhibition of viability in test [6] was 1.9% (inactive). Also, the viability decrease (inhibition) in test [7] is -54% (inactive); in test [8] it was 7.4% (inactive). Also, in test [9], the red/green cell ratio (normalised) was 0.81 (inactive). The normalised cell number in test [9] (setting [15]) was 1.28; in [9] (setting [16]), 1.04. The fold change in test [10] (setting [17]) is 0.928 (inactive); in test [10] (setting [18]) it was 0.844. Besides, the cell count in test [10] (setting [19]) was found to be 9130; in [10] (setting [20]), 9830. In test [12], the remaining NAD is 10 nM (inactive).

Broadly, the viability is a read-out of living cells in per cent, often relative to untreated cells.
